Screening results deposited in PubChem by National Center for Advancing Translational Sciences (NCATS).
A selection: hits, their analogues and other compounds. The true share with any hit is near 18%.
IL1B secr inh – qHTS for Inhibitors of Inflammasome Signaling: IL-1-beta AlphaLISA Primary Screen | AID 743279, 2014 | activity change, % at 57.5 µM | THP-1 LPS/ATP IL-1B secretion, AlphaLISA, 16 h; active compounds read low | 4.7% of 360,000 active; in the data active means activity change below about -50%; inconclusive means mostly about -30% to -49%
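Secreted IL-1B measured by AlphaLISA bead assay after 16 h compound exposure of THP-1 cells; compounds (final up to 57.5 uM) added 1 h before LPS (250 ng/mL) and ATP (1.25 mM) stimulation; lower signal means less secretion.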
Six1-Eya2 inh – qHTS Assay for Inhibitors of the Six1/Eya2 Interaction. activity change, % (no concentration beside the values). 0.56% of 360,000 active. AID 651725, 2012. AlphaScreen GST-Six1/His-Eya2 binding, biochemical; active compounds read low; in the data active means activity change below about -65%; inconclusive means mostly about -30% to -63%
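Compounds are tested against tagged Six1 and Eya2 proteins bridged by glutathione donor and nickel acceptor beads; after a one-hour incubation at 37 °C without light, AlphaScreen emission is recorded.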
DT40 TDP1 CPT – qHTS for Inhibitors of human tyrosyl-DNA phosphodiesterase 1 (TDP1): qHTS in cells in presence of CPT; chicken DT40 Tdp1-/-;hTDP1 cells + 20 nM CPT, ATP luminescence, 48 h; Potency, µM (titrated, usually from 46.2 µM), actives largely listed as inhibitors; AID 686979, 2013; 12% of 420,000 active; further: nearly all actives have a fitted effect of over 55% in size
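Chicken DT40 Tdp1-/- cells stably complemented with human TDP1 were seeded at 400 cells/well in medium containing 20 nM camptothecin, exposed to pin-transferred compounds, and grown at 37 °C for at least 48 hr. Viability was read as ATP luminescence.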
TDP1 block – qHTS Assay for Inhibitors of Tyrosyl-DNA Phosphodiesterase (TDP1); recombinant TDP1, AlphaScreen DNA substrate cleavage; AID 485290, 2010; Potency, µM (doses to about 130 µM), usual class: inhibitors; 0.28% of 350,000 active; further: nearly all actives have a fitted effect of over 40% in size
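Steps: enzyme plus compound, 15 min RT; add biotin/phosphotyrosine-FITC oligonucleotide (15 nM final), react 5 min; add donor/acceptor beads (10 ug/ml final), 10 min; read AlphaScreen. Tdp1 at 1 nM final.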
CtBP-E1A blk – qHTS Assay for Inhibitors of the CtBP/E1A Interaction. activity change, % (test concentration not listed). AlphaScreen GST-E1A/His-CtBP binding, 1536-well; active compounds read low. AID 651724, 2012. 0.49% of 340,000 active; in the data active means activity change below about -65%; inconclusive means mostly about -30% to -63%
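In 5 uL wells, 23 nL compound meets equimolar GST-E1A and His-CtBP (5X stock 125 nM each) for 2 h, 37 °C. Beads (5X, 50 ug/mL) then 1 h, 37 °C, dark.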
DT40 TDP1 no CPT – qHTS for Inhibitors of human tyrosyl-DNA phosphodiesterase 1 (TDP1): qHTS in cells in absence of CPT; DT40 Tdp1-/- hTDP1 cells, no CPT, ATP luminescence, 48 h; 15% of 420,000 active; AID 686978, 2013; Potency, µM (top dose mostly 46.2 µM), actives largely listed as inhibitors; further: nearly all actives have a fitted effect of over 55% in size
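A cellular qHTS used chicken DT40 cells lacking endogenous Tdp1 but carrying stably transfected human TDP1. Compounds were applied without camptothecin, and cell growth kinetics were judged by ATP-dependent luminescence after ≥48 hr.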
Hits are given with their value. Unless noted, the call rests on the fitted dose curve; in most records, active means well fitted curve in the direction sought with a large enough effect; inconclusive means small, poorly fitted or top-dose-only effect, or another doubt; inactive means no such curve, though single readings can be large; an effect the other way counts as inactive or inconclusive.

How did CCOc1ccc(N/C(N)=N/c2nc(CSc3nnnn3-c3ccccc3)cc(=O)[nH]2)cc1 do in these assays?
IL1B secr inh: inactive; Six1-Eya2 inh: inactive; DT40 TDP1 CPT: 16µM; TDP1 block: inactive; CtBP-E1A blk: inactive; DT40 TDP1 no CPT: inconclusive

Results for Cc1ccc(C)c(C(O)c2ncc(-c3ccc4ccccc4c3)[nH]2)c1 (centres undefined) ?
IL1B secr inh: inactive; Six1-Eya2 inh: inactive; DT40 TDP1 CPT: 18.4µM; CtBP-E1A blk: inactive; DT40 TDP1 no CPT: inconclusive

What do the screens show for `CCN1C(=O)[C@H]2[C@@H](c3ccc(-c4ccc(C(C)=O)cc4)c(OC)c3)N3CCCC[C@@]3(C(=O)OC)[C@H]2C1=O`?
IL1B secr inh: inactive; Six1-Eya2 inh: inactive; DT40 TDP1 CPT: 23µM; TDP1 block: inactive; CtBP-E1A blk: inactive; DT40 TDP1 no CPT: 16µM

What do the screens show for `Cc1ccc2onc(CC(=O)N3CCN(c4cc(Cl)ccc4C)CC3)c2c1`?
DT40 TDP1 CPT: inconclusive; TDP1 block: inactive; DT40 TDP1 no CPT: 16µM

What do the screens show for `Cc1c(Nc2nc3ccccc3n3cnnc23)cccc1[N+](=O)[O-]`?
IL1B secr inh: inconclusive; Six1-Eya2 inh: inactive; DT40 TDP1 CPT: inactive; CtBP-E1A blk: inactive; DT40 TDP1 no CPT: inactive

How did C=CC[C@@H](CC(=O)N(CCO)Cc1ccccc1)C(=O)N[C@@H](COC(=O)[C@@H](CC=C)CC(=O)OC(C)(C)C)Cc1c[nH]c2ccccc12 do in these assays?
IL1B secr inh: -62; Six1-Eya2 inh: inactive; DT40 TDP1 CPT: 26µM; TDP1 block: inactive; CtBP-E1A blk: inconclusive; DT40 TDP1 no CPT: 21µM

How did COc1cc2c(cc1OC)CN(C(=O)C(C)(C)C)CC2 do in these assays?
IL1B secr inh: inactive; Six1-Eya2 inh: inactive; DT40 TDP1 CPT: inactive; TDP1 block: inactive; CtBP-E1A blk: inactive; DT40 TDP1 no CPT: inactive

How did Cc1cc(-c2nn(-c3ccccc3F)cc2CNCCc2cnccn2)c(C)s1 do in these assays?
IL1B secr inh: -62; Six1-Eya2 inh: inactive; DT40 TDP1 CPT: inconclusive; TDP1 block: inactive; CtBP-E1A blk: inactive; DT40 TDP1 no CPT: inactive

What do the screens show for `O=C(NCc1ccco1)NC(=O)c1csc([N+](=O)[O-])c1`?
IL1B secr inh: inactive; Six1-Eya2 inh: inactive; DT40 TDP1 CPT: inactive; CtBP-E1A blk: inactive; DT40 TDP1 no CPT: inactive

Results for COc1ccccc1CNc1nc(-c2ccccc2CN(C)C)nc2ccccc12 ?
DT40 TDP1 CPT: 12µM; TDP1 block: inactive; DT40 TDP1 no CPT: 6.5µM

What do the screens show for `CC(C)(C)C(=O)CSc1nc2ccsc2c(=O)n1Cc1ccccc1F`?
DT40 TDP1 CPT: inconclusive; TDP1 block: inactive; DT40 TDP1 no CPT: inconclusive

How did CN(c1ccccc1)S(=O)(=O)c1ccc(NC(=O)c2ccc(F)cc2)cc1 do in these assays?
IL1B secr inh: -85.7; Six1-Eya2 inh: inactive; DT40 TDP1 CPT: inactive; CtBP-E1A blk: inactive; DT40 TDP1 no CPT: inconclusive

What do the screens show for `COc1ccc(C2c3ccc(O)cc3Oc3ncn(Cc4ccco4)c(=N)c32)cc1OC` (centres undefined)?
IL1B secr inh: inconclusive; Six1-Eya2 inh: inactive; DT40 TDP1 CPT: inconclusive; TDP1 block: inactive; CtBP-E1A blk: inactive; DT40 TDP1 no CPT: inconclusive
